In the OligoGym collection:

Molecular target: LPAR3
Assay: pooled miR-30 sensor sort-seq; sequence = guide strand
Conditions: shRNA
Also: reference of the scale not given here.

| Sequence | sensor-assay potency score (higher = more potent) |
| --- | --- |
| TTCCTGTCCAGTCATCGACAGT | -1.5 |
| TTCTGTTTTTGATCACTGCCGC | -0.331 |
| TTGCAGACTGCACCTTGGCTAA | -1.28 |
| TAAATTAGCCAACAGGTAGTAG | -0.542 |
| ATGAGGTTGGACACTGTCCAGA | -1.36 |
| TTGACAGTCAAAGTTTTTGAAA | -1.6 |
| TTCCTCTTGACGTACACGTAGA | -0.848 |
| TAAGACAGTCATCACCGTCTTC | -0.295 |
| TTGACGTACACGTAGATCCGCA | 0.439 |
| TTGGCTAATACTATCCTCTATG | -0.824 |
| TTGTAGGAGTAGATGATGGGGT | -0.155 |
| TTAAACATCAGGAATACATAGG | -0.219 |

Molecular target: LRCH2
Assay: as above
Conditions: shRNA

| Sequence | sensor-assay potency score (higher = more potent) |
| --- | --- |
| TTCATTGCCACTTGAACTCTTC | 0.503 |
| TTCATCTATTTGATCCTTCTGA | 0.249 |
| TACTTGTAAATGATGCAGCTTT | 0.0854 |
| TATTACTTGTAAATGATGCAGC | 0.387 |
| TTTATTACAAGAGAAATCCAGC | -0.214 |
| TTAAACATATCTGTGCTGGTGG | 0.402 |
| TTTATTATTACTGACGACCAAA | -1.09 |
| TATCCATTCTGCAACATGCTTG | -0.471 |
| TTCATCTGCTGAGACACTCTTT | 0.135 |
| TTGTTCATCTATTTGATCCTTC | 0.648 |
| TTCTTCTCATTGTAAATCCTGG | -0.64 |
| TTGCAATGGATTGTTATCCAAA | -1.31 |
